Compound activity deposited in PubChem BioAssay by The Scripps Research Institute Molecular Screening Center.
This is a sample that favours compounds with a hit; in the whole collection about 0.84% have one here.
SRC1 inh – inhibitors of human steroid receptor coactivator 1 (SRC1) | Q15788 | HEK293 GAL4-SRC1 luciferase reporter, luminescence | inhibition, % at 3.6 µM | 0.12% of 360,000 active | AID 588354;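 active means inhibition above the campaign mean plus 3 SD, with each screening campaign given its own cutoff, cut at about 60% in these data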;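 further: 0% = DMSO treated cells and 100% = gossypol at 36 µM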
NR5A2 inv ag – suppresses constitutive activity of human LRH-1; 0.13% of 360,000 active; inhibition, % at 3.6 µM; HEK293T StAR-luciferase reporter, LRH-1 transfected, 24 h; O00482;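 active means inhibition above the mean inhibition of all tested compounds plus 3 SD, cut at about 73% in these data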;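 further: 0% = DMSO wells and 100% = reporter-only cells lacking LRH-1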
NCOA3 inh – inhibits human SRC3 coactivator | Q9Y6Q9 | HEK293 GAL4-SRC3 luciferase reporter, luminescence | inhibition, % at 3.6 µM | 0.17% of 360,000 active | AID 588352;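 active means inhibition above a per-campaign cutoff, the mean of all compounds plus 3 SD, cut at about 60% in these data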;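 further: 0% = DMSO-treated cells and 100% = gossypol-treated cells at 36 µM; higher means less SRC3-driven luciferase light from the GAL4 reporter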
SRC2 inh – human SRC2 (NCOA2) inhibition; inhibition, % at 9 µM; 0.17% of 370,000 active; Q15596; HEK293 GAL4-SRC2 luciferase reporter, luminescence; AID 651957;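 active means inhibition above the mean inhibition of all tested compounds plus 3 SD, set per campaign, cut at about 52% in these data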;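 further: 0% = DMSO treated cells and 100% = cells given Gossypol at 36 µM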
NR2F2 inh – blocks human COUP-TFII nuclear receptor | inhibition, % at 8.6 µM | HEK293T NGFI-A luciferase reporter, luminescence | P24468 | 0.7% of 370,000 active;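 active means inhibition above a per-plate cutoff, mean inhibition of test wells between control levels plus 3 SD, cut at about 38% in these data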;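 further: cells cotransfected with COUP-TFII expression vector driving the NGFI-A reporter; 0% = median of COUP-TF2 test wells and 100% = reporter-only cells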
Target sequence (P24468 whole entry, looked up): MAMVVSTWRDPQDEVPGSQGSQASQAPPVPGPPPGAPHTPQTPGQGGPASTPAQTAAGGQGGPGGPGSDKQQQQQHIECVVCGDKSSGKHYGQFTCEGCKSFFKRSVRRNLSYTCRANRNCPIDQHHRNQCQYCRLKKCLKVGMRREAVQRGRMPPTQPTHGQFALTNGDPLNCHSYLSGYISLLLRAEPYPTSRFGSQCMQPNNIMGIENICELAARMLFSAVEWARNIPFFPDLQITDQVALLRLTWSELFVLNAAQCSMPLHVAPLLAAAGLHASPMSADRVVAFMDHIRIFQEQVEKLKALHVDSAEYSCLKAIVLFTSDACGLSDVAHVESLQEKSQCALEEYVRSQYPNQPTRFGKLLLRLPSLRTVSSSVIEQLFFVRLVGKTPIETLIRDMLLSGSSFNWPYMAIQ
Gal4-VP16 ctr – inhibits VP16 reporter, flagging COUP-TFII antagonist hits; inhibition, % at 8.5 µM; 25% of 2,500 active; HEK293 Gal4-VP16 luciferase reporter, luminescence; shares compounds with NR2F2 inh; in the data active means inhibition above about 13%
NR2F2 inh conf – confirmation of human COUP-TFII (NR2F2) inhibitors; shares compounds with NR2F2 inh; HEK293 NGFI-A luciferase reporter, luminescence; AID 687008; 45% of 2,500 active; inhibition, % at 8.5 µM;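 active means mean inhibition over three repeats above a set limit taken from the earlier primary screen, cut at about 38% in these data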;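 further: 100% = cells given the luciferase reporter alone without the COUP-TF2 vector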
Active calls of the source: *; . = no result shown.

SMILES	SRC1 inh	NR5A2 inv ag	NCOA3 inh	SRC2 inh	NR2F2 inh	Gal4-VP16 ctr	NR2F2 inh conf
CC1OC(CC(=O)O)CC2=C1C(=O)c1c(O)cccc1C2=O (centres undefined)	70.0*	97.4*	92.9*	95.7*	104.8*	98.2*	109.6*
COc1ccc([C@H]2CC(=O)C=C(c3cc(Cl)ccc3C)C2)cc1	-8.4	-3.2	3.6	-7.3	-16.7	.	.
Nc1ccc(Oc2ccc(Br)cc2)cc1	-17.1	26.1	-7.1	12.3	26.8	.	.
COc1ccc(OC)c(S(=O)(=O)NCC2CCN(C(=O)C(=O)c3cccs3)CC2)c1	.	.	.	8.1	2.5	.	.
CCCCNC(=O)C[C@H]1C[C@@]2(C(=O)OC)C(=C[C@H](COCc3ccccc3)O[C@@H]2C)N(Cc2ccc3c(c2)OCO3)C1=O	.	.	.	-17.0	-11.7	.	.
Cc1nc2ccc(S(=O)(=O)NCC(=O)N(C)Cc3ccc(F)cc3)cc2s1	.	.	.	-1.9	3.7	.	.
O=C(CCCN1C(=O)/C(=C/c2cccs2)SC1=S)NNC(=O)c1ccncc1	1.9	17.9	10.2	12.8	-18.5	.	.
COC(=O)N1C[C@H](Oc2ncccn2)[C@H]2C[C@@H]1c1ccccc1O2	.	.	.	-3.9	-0.7	.	.
O=C(NNc1nc2cc3c(cc2s1)OCO3)c1cccc(F)c1	-9.7	-35.0	-34.5	-49.5	-4.8	.	.
OC(c1ccccc1)(c1ccccc1)C1CCN(CCCNc2cccc(Br)c2)CC1	.	.	.	5.3	-10.8	.	.
CC(Sc1nnc2c(n1)[nH]c1ccccc12)C(=O)N(C)C1CCCCC1 (centres undefined)	2.5	3.9	1.1	30.6	43.6*	2.2	34.3
COc1ccc(NC(=O)/C(Cl)=C(/Cl)S(=O)Cc2ccccc2)cn1 (centres undefined)	-58.2	68.9	25.9	83.8*	61.4*	88.2*	100.0*
Cn1c(C(=O)N2CCN(c3nc4ccccc4s3)CC2)cc2sccc21	-12.1	-2.4	21.2	9.5	4.1	.	.
O=C(Nc1cccc2ncccc12)c1ccc(OCc2ccccc2)cc1	-5.5	-1.0	11.0	2.9	43.5*	-9.0	15.8
O=C(c1cc2sccc2n1Cc1ccc(F)cc1)N1CCN(c2nc3ccccc3s2)CC1	9.9	25.3	17.6	35.6	55.9*	4.4	29.4
O=C(NNC(=O)c1cccs1)c1ccc(Cl)nc1	-8.4	21.0	5.2	2.3	-15.1	.	.
COC(=O)C1CCCCN1C(=O)c1cc(COc2cccc3cnccc23)on1 (centres undefined)	25.9	25.2	27.9	24.7	61.4*	0.4	59.5*
CCOc1cc(/C=C2\CN(CC)C/C(=C\c3ccc(O)c(OCC)c3)C2=O)ccc1O	51.1	45.6	43.0	10.5	79.1*	48.3*	72.0*
Cc1ccc(NC(=O)Cc2n[nH]c(=O)c3ccccc23)cc1S(=O)(=O)N1CCCCCC1	-3.3	-5.7	-7.0	23.3	37.9*	-1.6	16.6
COc1ccc(S(=O)(=O)N(C)C)cc1NC(=O)COC(=O)c1nn(C)c(=O)c2ccccc12	-16.8	11.0	11.8	-2.0	12.3	.	.
O=C(C1=C[C@H](c2ccccc2)C[C@H](OCCCCO)O1)N1CCN(Cc2ccccc2)CC1	-1.7	-1.9	-0.3	5.5	6.8	.	.
Cc1ccc(Nc2cc(C)nc(NCc3ccccc3)n2)cc1	20.3	17.9	14.3	7.7	29.0	.	.
COc1cc(C(=O)NC2CCCc3c2cnn3-c2ccccc2F)cc(OC)c1OC (centres undefined)	15.8	33.4	36.7	10.4	46.4*	-9.3	19.0
Cc1ccc(CNC(=O)CN(C(=O)C2(C)CC(=O)N=C3C=CC=CN32)c2ccc(F)cc2)cc1 (centres undefined)	3.8	1.0	-2.1	-2.3	-1.9	.	.
CCn1nc(C)cc1C(=O)NC1CCCc2c1cnn2-c1ccc(C)c(C)c1 (centres undefined)	5.5	29.5	9.3	4.0	54.3*	-5.2	39.6*
SMILES	SRC1 inh	NR5A2 inv ag	NCOA3 inh	SRC2 inh	NR2F2 inh	Gal4-VP16 ctr	NR2F2 inh conf
COC(=O)C1CN(Cc2cn(Cc3ccc(Cl)cc3)nn2)CCS(=O)(=O)N1Cc1ccc(Cl)cc1 (centres undefined)	.	.	.	14.6	38.4*	-4.0	3.4
N=c1c2c(n(Cc3ccccc3)c3c1CCC3)CCC2	22.5	52.4	40.2	10.3	41.2*	9.3	37.0
c1ccc(CN2CCC(N3CCN(Cc4ccc5c(c4)OCO5)CC3)CC2)cc1	-14.8	22.9	4.7	17.0	37.6*	0.8	7.7
CCN(CC)S(=O)(=O)c1ccc(/C=C/C(=O)Nc2ccc(F)c(F)c2F)cc1	35.9	37.8	39.3	8.2	62.5*	-18.4	47.4*
CCOc1ccc(-n2c(SCc3ccc(C#N)cc3)nnc2-c2ccco2)cc1	.	.	.	27.0	-17.9	.	.
CC1(C)CC2CC(C)(CN2S(=O)(=O)c2ccc(C(=O)Nc3cc(S(=O)(=O)N4CCOCC4)ccc3Cl)cc2)C1 (centres undefined)	21.5	3.5	21.5	20.7	35.9	.	.
CCC(C)(C)c1ccc(OCCCC[n+]2cccc(C)c2C)c(C(C)(C)CC)c1	33.9	79.0*	65.1*	-31.7	57.1*	14.3*	59.9*
COCC1CCN(C(=O)c2cc(COc3ccc4ncccc4c3)on2)CC1	17.7	34.5	26.8	16.1	19.2	.	.
CCCCc1c(-c2ccccc2OC)ncn1Cc1ccc(Br)cc1	.	.	.	11.3	17.1	.	.
NC(=O)[C@H]1CC2(CC(c3cccc(NC(=O)COc4ccc(Cl)cc4)c3)=NO2)CN1C(=O)Cc1ccc([N+](=O)[O-])cc1 (some centres undefined)	28.2	41.9	26.5	11.1	73.8*	-5.8	66.0*
Cc1cc(N2CCN(C(=O)Oc3ccc(-c4ccccc4)cn3)CC2)c2ccccc2n1	.	.	.	31.1	86.9*	4.6	38.2*
CCCCc1nnn2c1C1c3cc(-c4cccnc4)ccc3CCN1C(=O)C2 (centres undefined)	.	.	.	-7.5	-11.0	.	.
CCCCN(C(=O)CCC(=O)O)C1CC(=O)N(c2ccc(OCCC)cc2)C1=O (centres undefined)	2.0	-8.7	5.2	-1.6	-9.9	.	.
O=C(N[C@@H]1CCCc2c1cnn2-c1ccc(F)cc1F)c1ccccn1	.	.	.	.	38.3*	-6.8	6.5
CN(C)C(=O)c1cccc(-c2cnc3c(NC=O)cc(-c4cccc(C(F)(F)F)c4)cn23)c1	9.9	4.6	-1.9	0.3	46.0*	0.3	-19.4
C/C(=N\Nc1ccc2nncn2n1)c1ccco1	-12.3	-23.9	12.7	12.2	-3.8	.	.
COc1cc(-c2cnc3c(NC(C)=O)cc(-c4ccc(N5CCN(C)CC5)cc4)cn23)cc(OC)c1OC	27.4	-18.1	14.0	12.7	40.9*	-14.8	9.0
COc1ccc(CNCCNC(=O)c2nonc2N)cc1OC	-1.1	15.4	0.1	-25.3	12.2	.	.
CC(=O)N1c2ccc(S(=O)(=O)N3CCC(C(=O)Nc4ccccn4)CC3)cc2CC1C (centres undefined)	14.1	20.1	20.1	2.5	15.5	.	.
